M1 antag = M1 muscarinic receptor (rat) antagonism; actives 3.4% (n = 64,000); CHO-M1 cells, Fluo-4 calcium, ACh EC80 antagonist mode; active compounds read low; P08482; B-score at 10 µM;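 active = calcium fluorescence response, raw or row-and-column corrected B-score, differing from the plate sample mean either way at a set confidence level, mostly lower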
Target sequence (P08482 whole entry, looked up): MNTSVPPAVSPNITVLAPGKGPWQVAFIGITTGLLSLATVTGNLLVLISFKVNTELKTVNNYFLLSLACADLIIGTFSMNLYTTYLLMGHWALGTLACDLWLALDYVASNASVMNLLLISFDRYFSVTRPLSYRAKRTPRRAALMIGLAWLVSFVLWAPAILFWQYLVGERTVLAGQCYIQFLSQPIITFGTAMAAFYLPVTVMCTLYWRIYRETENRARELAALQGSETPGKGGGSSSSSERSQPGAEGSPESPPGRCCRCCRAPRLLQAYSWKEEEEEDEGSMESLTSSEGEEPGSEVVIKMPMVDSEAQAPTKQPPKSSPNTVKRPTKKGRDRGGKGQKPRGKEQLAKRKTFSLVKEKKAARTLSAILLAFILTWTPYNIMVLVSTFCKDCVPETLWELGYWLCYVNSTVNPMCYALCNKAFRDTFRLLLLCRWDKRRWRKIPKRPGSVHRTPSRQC
M1 ag = activates the M1 muscarinic receptor; CHO-M1 cells, Fluo-4 calcium fluorescence, agonist mode; active compounds read high; B-score at 10 µM; actives 3% (n = 64,000);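 active = fluorescence rise, raw or as B-score row- and column-corrected plate score, outside the 99.7% band of its plate's samples, either direction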
mHtt clearance = compounds clearing mutant huntingtin protein; HeLa Exon1htt(103Q)mCFP, aggregate imaging; zero = plate's median compound well; inhibition, % at 1.5 µM; actives 0.42% (n = 47,000); AID 853;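 active = inhibition of aggregate fluorescence above about 70%, also judged a hit by eye on the cell image, limit read from the data, passing the limit was not always enough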;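 also: cells exposed to compound for three days before fixation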
A340 absorber = absorbance at 340 nm. fold change at 10 µM. 65,000 tested, under 10 active. compound absorbance at 340 nm, fold over control;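 active = at 10 µM dose, initial 340 nm absorbance at least 2 fold that of control wells; inactive = change under 2 fold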;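 also: initial absorbance extrapolated from kinetic A340 decline of NADH oxidation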
NADH enzymes = blocks coupling enzymes of NAD/NADH assays. coupled PK/LDH NADH assays, four targets. IC50, µM (titrated, usually from 10 µM), without a hit: at the highest dose inhibition. actives 0.02% (n = 65,000);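 active = single-dose screening hits from any of four coupled enzyme assays that gave an IC50 when retested across doses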;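 also: the DPM-DC format reads NADH fluorescence rather than 340 nm absorbance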
Fluor 339 460 = intrinsic fluorescence of library compounds, ex339/em460 – biochemical, MLSMR library, data from DPM-DC assay, artefact control, profiling panel. compound autofluorescence, ex339/em460 nm, NADH buffer; active compounds read high; 1 = no-compound wells, NADH background. AID 709. fluorescence fold increase at 10 µM. actives 5.5% (n = 65,000);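 active = at 10 µM, mean starting fluorescence two-fold or more over control wells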;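 also: signal is the first read of a kinetic run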
The depositor's hits bear a star. Compounds with a hit are over-represented: about 9.3% of the library has one in this group of screens.

How did CCCc1cc2c(=O)c(-c3ccccn3)c(C)oc2cc1O do in these assays?
M1 antag: 0.026; M1 ag: 0.1; A340 absorber: 1.1; NADH enzymes: 5%; Fluor 339 460: 2.1*

Results for CCc1[nH]nc2c1C1(CCN(C(=O)c3ccccc3)CC1)C(C#N)=C(N)O2 ?
M1 antag: 0.29; M1 ag: 0.39; mHtt clearance: -10; A340 absorber: 1; NADH enzymes: 1%; Fluor 339 460: 1.1

Results for CC(C(=O)NCc1ccccc1)N(CCN1CCOCC1)C(=O)c1snc(C(N)=O)c1N (configuration not stated) ?
M1 antag: 0.31; M1 ag: 0.18; A340 absorber: 1; NADH enzymes: 13%; Fluor 339 460: 2.4*

Results for CCc1c(C(=O)N/N=C/c2ccc(C)o2)csc1C ?
mHtt clearance: -33

What do the screens show for `O=C(NC1CCCC1)C(c1cccs1)N(CC1CCCO1)C(=O)Cc1cccs1` (configuration not stated)?
A340 absorber: 0.97; NADH enzymes: 8%; Fluor 339 460: 1

What do the screens show for `CCOC(=O)CCSc1nc(C)c2ccccc2n1`?
M1 antag: -1.5; M1 ag: -0.012; mHtt clearance: 28; A340 absorber: 1.1; NADH enzymes: 3%; Fluor 339 460: 1.2

Results for CCN(CC)c1ccc(/C=N/n2c(=S)[nH]nc(C)c2=O)cc1 ?
M1 antag: -0.028; M1 ag: -0.087; A340 absorber: 1.2; NADH enzymes: 39µM*; Fluor 339 460: 1.1

Results for CCN(CC)c1ccc2cc(C(=O)Nc3ccc(-n4cnnn4)c(OC)c3)c(=O)oc2c1 ?
M1 antag: -1.2; M1 ag: 20*; A340 absorber: 1.1; NADH enzymes: 8%; Fluor 339 460: 1.6

How did c1csc(-c2cnc3ccccc3n2)c1 do in these assays?
M1 antag: -0.073; M1 ag: 0.12; A340 absorber: 1; NADH enzymes: 5%; Fluor 339 460: 3.6*

What do the screens show for `CCN(C(=O)c1cc2cc3ccc(C)cc3nc2o1)c1ccc(OC)cc1`?
M1 antag: -0.24; M1 ag: -0.28; A340 absorber: 1; NADH enzymes: 3%; Fluor 339 460: 1.2

How did CCN1CCN(c2oc(-c3ccc(OC)cc3)nc2C#N)CC1 do in these assays?
M1 antag: 0.0078; M1 ag: -0.0004; mHtt clearance: -14; A340 absorber: 1.1; NADH enzymes: 1%; Fluor 339 460: 3.8*

What do the screens show for `CCn1c2ccccc2c2cc(NC(=O)N3CCOCC3)ccc21`?
M1 antag: 0.13; M1 ag: 0.24; mHtt clearance: 8; A340 absorber: 1.1; NADH enzymes: 10%; Fluor 339 460: 2.1*

How did O=C(Nc1ccc(-c2nc3ccccc3o2)c(O)c1)c1cc(-n2cnnc2)ccc1Cl do in these assays?
M1 antag: 0.0015; M1 ag: -0.47; A340 absorber: 1.1; NADH enzymes: 9%; Fluor 339 460: 3.9*

What do the screens show for `COc1ccc(CC(=O)Nc2ccc(N3CCN(c4ccc(OC)cc4)CC3)c(C#N)c2)cc1`?
M1 antag: -0.93; M1 ag: 0.14; A340 absorber: 0.99; NADH enzymes: 12%; Fluor 339 460: 2.2*

Results for Cc1c(Cc2ccccc2)c(=O)oc2c(CN(C)C)c(O)c(Cl)cc12 ?
M1 antag: 1.2; M1 ag: -0.4; A340 absorber: 1.2; NADH enzymes: 2%; Fluor 339 460: 3.8*

Results for O=C(NCCN1CCOCC1)c1ccc(-c2ccccc2)cc1 ?
M1 antag: -0.26; M1 ag: -0.099; mHtt clearance: -30; A340 absorber: 1.1; NADH enzymes: 5%; Fluor 339 460: 1.1

What do the screens show for `C(=N\c1nccs1)/c1cccnc1`?
M1 antag: 0.7; M1 ag: 0.19; mHtt clearance: -10; A340 absorber: 1; NADH enzymes: 4%; Fluor 339 460: 0.95

What do the screens show for `Cc1ccc2c(c1)[nH]c1c(=O)n(CCN3CCNCC3)cnc12`?
M1 antag: 0.55; M1 ag: -2; mHtt clearance: -50; A340 absorber: 1.1; NADH enzymes: 3%; Fluor 339 460: 1.2

How did O=C(CN1CCC(Cc2ccccc2)CC1)NC(=O)NCc1ccco1 do in these assays?
M1 antag: -0.93; M1 ag: 1.1; A340 absorber: 1; NADH enzymes: 4%; Fluor 339 460: 1

What do the screens show for `COC(=O)c1ccc(C(=O)OC)c(NC(=O)CSc2cccc[n+]2[O-])c1`?
mHtt clearance: 27

How did Cc1cc(C)c2cc(C#N)c(NCCCNC(=O)CCC(=O)O)nc2c1 do in these assays?
M1 antag: 0.4; M1 ag: 0.08; mHtt clearance: 25; A340 absorber: 1; NADH enzymes: 6%; Fluor 339 460: 3.7*

What do the screens show for `CCOC(=O)N1CCC(NC(=O)Cn2ncn3c(cc4sc(CC)cc43)c2=O)CC1`?
M1 antag: 0.71; M1 ag: 1.1; A340 absorber: 0.99; NADH enzymes: 6%; Fluor 339 460: 1.1

What do the screens show for `CCOC(=O)C1=C(C)OC(N)=C(C#N)C1c1c(C)nn(-c2ccccc2)c1Cl` (configuration not stated)?
M1 antag: 0.028; M1 ag: 0.84; A340 absorber: 1; NADH enzymes: 5%; Fluor 339 460: 1.1

How did O=c1[nH]cnc2nc(-c3ccccc3)c(-c3ccccc3)nc12 do in these assays?
M1 antag: -0.26; M1 ag: 0.52; mHtt clearance: 22; A340 absorber: 1.1; NADH enzymes: 15%; Fluor 339 460: 5.1*

Results for CCc1ccc(C2C3=C(CC(C)(C)CC3=O)Nc3c2c(=O)[nH]c2nc(C)nn32)cc1 (configuration not stated) ?
M1 antag: -0.53; M1 ag: -1.1; A340 absorber: 1.1; NADH enzymes: 0%; Fluor 339 460: 3.4*

What do the screens show for `CC(C)(C)C1CCc2[nH]nc(C(=O)O)c2C1` (configuration not stated)?
M1 antag: 0.02; M1 ag: -0.35; mHtt clearance: 10; A340 absorber: 0.99; NADH enzymes: 3%; Fluor 339 460: 1

What do the screens show for `COC(=O)c1cc2c(=O)n3ccccc3nc2n(C)c1=N`?
M1 antag: -0.55; M1 ag: -0.68; A340 absorber: 1; NADH enzymes: 5%; Fluor 339 460: 3.8*

How did CCCSc1nnc(NC(=O)Nc2ccccc2)s1 do in these assays?
M1 antag: -0.69; M1 ag: -0.078; A340 absorber: 1; NADH enzymes: 4%; Fluor 339 460: 1.1

How did CCOC(=O)c1sc2c(c1C)C(c1cccs1)C1=C(CCCC1=O)N2 (configuration not stated) do in these assays?
M1 antag: -0.075; M1 ag: -0.56; A340 absorber: 1; NADH enzymes: 8%; Fluor 339 460: 4.8*

What do the screens show for `CCCn1c(CN2CCN(c3cccc(Cl)c3)CC2)nc2c1c(=O)n(C)c(=O)n2C`?
M1 antag: -2.5*; M1 ag: 11*; A340 absorber: 1; NADH enzymes: 6%; Fluor 339 460: 1

Compound activity (PubChem)
